# According to PubChem BioAssay (NCI):
# The panel holds about 83,000 compounds, 20% with a hit somewhere; the sample as a whole holds those more often.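 The test compound was applied at a single concentration to cells in 96-well plates for 48 hours, and percent growth was recorded.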 Activity calls are given as the source filed them. Rule for the calls: active = growth percent below 10; inactive = the rest.
# System: UACC-257 melanoma
# Experiment: NCI-60 one-dose screen, 48 h (100 = growth as untreated, 0 = no growth, -100 = all killed)
# Settings: 10 µM unless noted
row,Compound,growth
1,CC(C)(CO)N(CCO)CCO,116% (inactive)
2,CCOC(=O)c1c(C)c2c(n1C)CSc1cc(S(=O)(=O)c3ccccc3)c(=O)[nH]c1-2,41.9% [100 µM] (inactive)
3,Clc1ccc(-c2cn3ccsc3n2)c(Cl)c1Cl,87.7% (inactive)
4,CS(=O)(=O)Cc1cnc(C2OCCO2)s1,98.8% (inactive)

# System: M14 melanoma
# Experiment: as above
# Settings: 10 µM unless noted
row,Compound,growth
1,O=c1ccc2nc(C(F)(F)F)nn(-c3ccccc3)c-2c1,62.1% (inactive)
2,O=P(O)(O)OCC1OC(n2cnc3c(NCc4ccccc4)ncnc32)C(O)C1O (centres undefined),29.4% (inactive)
3,Cc1cc2nc(-c3c(-c4ccc(F)cc4)nc4sccn34)[nH]c2cc1C,99.5% (inactive)
4,CCOC(=O)N1CCN(S(=O)(=O)c2oc(-c3ccc(Cl)cc3)nc2C#N)CC1,75.4% (inactive)
5,CCCCCCCCn1ccc2cc(NC(=O)Cn3cc(CN4CCN(CC)CC4)nn3)ccc21,-64.3% (active)
6,CC12CCC(/C(=C/NNc3ccc([N+](=O)[O-])cc3[N+](=O)[O-])C1=O)C2(C)C (centres undefined),65.5% (inactive)
7,COc1ccc(/C(C)=C(\c2ccc(OCCN3CCCCCC3)cc2)c2ccc(OC(=O)c3ccccc3)cc2)cc1,-39% (active)
8,O=C(N/N=C/c1ccc([N+](=O)[O-])cc1)c1ccc2nc(-c3ccc(Cl)cc3)[nH]c2c1,25.9% (inactive)
9,COc1cc(/C=C\c2cc(/C=C\c3ccc(O)c(OC)c3)n(C(=O)CNc3ccc(Cl)cc3)n2)ccc1O,4.29% (active)
10,CN(C)c1ccc(-c2cc(-c3ccc(Nc4nc(Nc5ccc(Cl)cc5)nc(Nc5ccc(Cl)cc5)n4)cc3)nc(N)c2C#N)cc1,71.4% (inactive)
11,Nc1ccc([N+](=O)[O-])cc1N=C/C=C/c1ccccc1,68.4% (inactive)
12,Cc1nc2sc(C(=O)Nc3cccc(Cl)c3)c(N)c2cc1C(O)c1ccccc1 (centres undefined),15% (inactive)
13,COc1cc(C2=NN(C(C)=O)C(c3ccc(N(C)C)cc3)C2)cc(OC)c1OC (centres undefined),95% (inactive)
14,COc1cc2c(cc1O)[C@@]1(C)[C@H](c3ccccc3Br)OC(=O)N1CC2,88.3% (inactive)
15,CC1(C)CC[C@]2(C(=O)O)CC[C@]3(C)C(=CC[C@@H]4[C@@]5(C)C[C@@H](Cc6cn([C@@H]7O[C@H](CO)[C@@H](O)[C@H](O)[C@H]7O)nn6)[C@H](O)C(C)(C)[C@@H]5CC[C@]43C)[C@@H]2C1,97.5% (inactive)
16,COc1cccc(Nc2ccnc3[nH]c4ccc([N+](=O)[O-])cc4c23)c1,34% (inactive)
17,N#Cc1c(NC(=O)c2cccs2)[n+]([O-])c2ccc(Cl)cc2[n+]1[O-],80.2% (inactive)
18,O=C1Nc2ccc(F)cc2/C1=N/c1nnc(Sc2ccccc2)s1,99.2% (inactive)
19,COc1ccc(/C=C/C(=O)c2ccc(NC(=O)CSc3nnc(-c4cc(-c5ccccc5)nc5ccccc45)n3-c3ccccc3)cc2)cc1,99% (inactive)
20,CCN1C(=O)N(CC)C2C1NN=C1SCC(=O)N12 (centres undefined),85% (inactive)

row,Compound,growth
1,CC(=O)N/C(=C1/OC(C(O)C(O)C(O)CO)CN1C)[P+](c1ccccc1)(c1ccccc1)c1ccccc1 (centres undefined),99.7% (inactive)
2,CCOC(=O)Nc1nc2ccc(SCC(C)C)cc2s1,25.8% (inactive)
3,NNC(=S)N/N=C/c1ccccn1,23.7% (inactive)
4,Cc1[nH]c(/C=C/C(=O)c2ccc(C(F)(F)F)c(F)c2)c(C)c1C(=O)NCC(C)C,104% (inactive)
5,N#Cc1c(N2CCOCC2)nc(=S)[nH]c1-c1ccccc1,80.2% (inactive)
6,Cc1cc(N2CCCCC2)nc(N2CCN(CC(=O)Nc3ccc4c(ccn4Cc4ccccc4)c3)CC2)n1,50.9% (inactive)
7,CC(C)c1ccc(C(=O)Nc2sc3cc(O)ccc3c2C#N)cc1,5.43% (active)
8,O=C(/C=C/C12c3ccccc3C(c3ccccc31)C1C(=O)NC(=O)C12)c1ccccn1 (centres undefined),-15.4% (active)
9,CC(C)CSc1oc(-c2ccccc2)nc1S(=O)(=O)c1ccccc1,98.3% (inactive)
10,O=C(/C=C/c1ccc(Br)cc1)c1ccc(-n2cc(CN3CCN(c4cc5c(cc4F)c(=O)c(C(=O)O)cn5C4CC4)CC3)nn2)cc1,87% (inactive)
11,Nc1c(C(=O)Nc2ccncc2)sc2nc3c(cc12)CCCCC3,91.9% (inactive)
12,O=C(CCCCCCN1CC(=O)N2[C@@H](C3CCCCC3)c3[nH]c4ccccc4c3C[C@H]2C1=O)NO,63.8% (inactive)
13,COc1ccc2[nH]cc(-c3nc(-c4cn(C)c5ccncc45)cs3)c2c1,-88.7% (active)
14,O=C(/C=C\c1ccco1)/C=C/c1ccco1,105% (inactive)
15,O=C1NC(=C(Cl)Cl)/C(=N/S(=O)(=O)N2CCCCC2)N1,37.9% (inactive)
16,COc1ccc(C2=Nc3c(N)ncnc3NC(c3cccc(Nc4ccnc5cc(C(F)(F)F)ccc45)c3)C2)cc1 (centres undefined),66% (inactive)
17,CC(C)(CO)N(CCO)CCO,108% (inactive)
18,CCOC(=O)c1c(C)c2c(n1C)CSc1cc(S(=O)(=O)c3ccccc3)c(=O)[nH]c1-2,23.7% [100 µM] (inactive)
19,Clc1ccc(-c2cn3ccsc3n2)c(Cl)c1Cl,98.7% (inactive)
20,CS(=O)(=O)Cc1cnc(C2OCCO2)s1,99.9% (inactive)
